SMILES strings stand for the structures. Out of some 290,000 compounds screened, about 2,600 (0.9%) were called active. This excerpt belongs to a sample that is enriched for actives. Unmarked numbers belong to inactive results.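 Rule for the calls: active = inhibition above the mean of all tested compounds plus 3 SD, cutoff set per screening run (cut at about 7.5% in these data); inactive = the rest.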

The test relates to VIM-2 metallo-beta-lactamase (Pseudomonas aeruginosa). Briefly: VIM-2 metallo-beta-lactamase inhibitors, primary screen, biochemical, epi-absorbance readout, Pseudomonas aeruginosa enzyme (AID 1527).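 Note: red hydrolysis product quenches plate fluorescence so inhibitors raise well fluorescence; 0% = enzyme with DMSO and 100% = DMSO without enzyme.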 The note with it: purified VIM-2, nitrocefin hydrolysis, epi-absorbance fluorescence; at 5.6 µM; hits give high values.
As a reminder, the inhibition is the relative decrease from the control value, in per cent. On to `COc1cc(NC(=O)CCNC(=O)Cn2ccc3ccccc3c2=O)cc(OC)c1OC`, for which the inhibition was -1.82%.
On to `CC1CN(S(=O)(=O)c2ccc(C(=O)Nc3sccc3C(N)=O)cc2)CC(C)O1` (centres undefined), for which the inhibition is -1.24%.
The figure for `COCCCNC(=S)N(CCN(C)C)Cc1cc2cc3c(cc2[nH]c1=O)OCCO3` is 1.43%.
Consider `CC(=O)Nc1ccccc1Sc1ccc2c3c(cccc13)C(=O)N(c1ccc(C)cc1)C2=O`, for which the inhibition was -3.98%.
The same measure for `O=C(Nc1ccc2c(c1)OCCO2)c1cnccn1`: -1.18%.
Consider `Cc1ccc(NC(=O)CSc2cccc3cccnc23)c(C)c1`, for which the inhibition was -0.55%.
Consider `COc1cc(/C=C2/SC(=S)N(Cc3ccccc3)C2=O)cc(OC)c1O`, for which the inhibition is 7.8% (active).
The figure for `O=C(NCC(=O)N1CCC2(CC1)NCCc1[nH]cnc12)c1ccc(Br)cc1` is 0.87%.
The figure for `Cc1ccc(S(=O)(=O)N(C)C)cc1NC(=O)c1n[nH]c(=O)c2ccccc12` is -0.87%; for `NC(N)=Nc1nc(-c2ccccc2)c2cc(Cl)ccc2n1` it is 9.54% (active).
The figure for `OCCN1CCN(c2nnc(-c3ccccc3)c3ccccc23)CC1` is 1.21%.
On to `CCOC(=O)CSc1nc2ccc(C)cc2n2cnnc12`, for which the inhibition was 9.79% (active).
The figure for `COc1cccc(NC(=O)C2CCCN(c3ncnc4c3nc3n4CCCCC3)C2)c1` (centres undefined) is -0.06%; for `Cc1c(C)c2ccc(OCC(=O)N3CCN(c4cccc(Cl)c4)CC3)cc2oc1=O` it is -1.38%; for `c1ccc(-c2cc(-c3nnc4sc(-c5ccccn5)nn34)[nH]n2)cc1` it is 6.5%.
Consider `COC(=O)c1ccc(NC(=O)CSc2nnc(C3CC3)n2C)cc1`, for which the inhibition was -2.19%.
For `CSc1nc2ccccc2c(=O)n1Cc1ccc(F)cc1`, the inhibition is -1.75%.
Take `Cc1cc(NCc2ccco2)n2c(nc3ccccc32)c1C#N`: the inhibition is 23.1% (active).
The figure for `COc1ccc(C(=O)Nc2ccc(C3(C#N)CCCC3)cc2)cc1OC` is -1.46%; for `COc1cccc2c(=O)n(CC(=O)N3CCCCCC3)ccc12` it is 1.04%.
The same measure for `NC(=O)COc1ccc2c3c(c(=O)oc2c1)CCCCC3`: 7.97% (active); for `CN(C)C(=O)c1coc2nc3ccccc3nc12`: -2.21%; for `Cc1nn(C)c(Oc2ccccc2)c1CCNS(=O)(=O)c1ccc(F)cc1`: -2.13%.
The figure for `Nc1nc(SCc2cccc(Br)c2)n[nH]1` is -2.53%; for `Cc1ccc2nc3n(c(=O)c2c1)CCC3` it is -2.8%; for `CCOC(=O)C1CCN(c2ncnc3c2oc2ccc(Br)cc23)CC1` it is -2.16%.
As to `Cc1ccc(Oc2ccc3c(c2)C(=O)N(c2cccc4cccnc24)C3=O)cc1`, the inhibition was 30.9% (active).
In the case of `Cc1ccc(Cl)cc1-c1ccc(/C=N/n2cnnc2)o1`, the inhibition was 27.4% (active).
The figure for `CCc1nc(Nc2ccc3nccnc3c2)c2oc3ccccc3c2n1` is 6.61%; for `Cc1[nH][nH]c(=O)c1N=Nc1ccccc1` it is -4.7%; for `CCN(CC)CCNc1ccc(Cl)cc1[N+](=O)[O-]` it is 0.16%.
As for `Cc1cc(C)c([N+](=O)[O-])cc1-c1ccc(/C=N/NC(=O)c2nonc2N)o1`, the inhibition is -3.27%.
The same measure for `C/C(N)=C(/C#N)C(=O)COC(=O)C1=NN(c2ccccc2)C(=O)CC1`: -2.51%; for `COc1ccc(Br)cc1CN1CCN(C(=O)c2cccc(OC)c2OC)CC1`: -0.04%; for `O=C(N/C(=C\c1ccc([N+](=O)[O-])cc1)C(=O)N1CCCCC1)c1ccco1`: -3.79%.
With `CC1CCN(C(=O)c2ccc3c(c2)NC(=O)CN3)CC1`, the inhibition was -1.26%.
The figure for `COc1cccc(NC(=O)c2cc(S(=O)(=O)N3CCc4ccccc43)cn2C)c1` is -2.53%; for `O=C(CN1CCN(S(=O)(=O)c2cc(Cl)ccc2Cl)CC1)c1ccc(O)c(O)c1` it is 2.29%.
The figure for `Brc1cc(/C=N/n2cnnc2)oc1Br` is -2.87%; for `S=c1[nH]nc(COc2ccccc2)n1-c1ccccc1` it is -1.69%.
The same measure for `CCc1cc(C(=O)c2ccc(OC)cc2)c(NC(=O)CN2CCN(C)CC2)s1`: 7.76% (active); for `CCc1cc(=O)oc2c(C)c(OCC(=O)NCCN3CCOCC3)ccc12`: 6.89%; for `Cc1ccc(Oc2nc(-c3ccccn3)nc3ccccc23)cc1`: -1.45%.
Turning to `CC1=NN(c2ccc(Cl)c(C(=O)O)c2)C(=O)/C1=C/c1ccc(-c2ccccc2[N+](=O)[O-])o1`, the inhibition is -1.65%.
The same measure for `CC1CCCC(C)N1CCCNC(=O)c1cc2c(=O)n(C)c3ccccc3c2n1C` (centres undefined): 21.7% (active); for `Cc1ccc(NS(=O)(=O)c2ccc3c(c2)NC(=O)CO3)cc1`: -3.86%; for `O=C(COc1ccc(-n2cnnn2)cc1)Nc1ccccc1Cl`: 0.31%.
The figure for `Cc1cc(N/N=C\c2ccc(Br)cc2)nc(-n2nc(C)cc2C)n1` is -1.15%.
As to `CCC(C(=O)NC1CCCCC1)N(C(=O)c1snc(C(N)=O)c1N)c1ccc(OC)cc1OC` (centres undefined), the inhibition was -1.99%.
In the case of `N#Cc1ccc(/C=C2\CCn3c2nc2cc(C(=O)O)ccc2c3=O)cc1`, the inhibition is 3.37%.
The same measure for `CCN1CCN(C(=O)Cn2nc(C)n3c(cc4c(OC)cccc43)c2=O)CC1`: 28.3% (active); for `Cc1cccc(OCC(=O)NCCCNC(=O)c2ccccn2)c1`: -2.83%; for `Cc1cc(OCCCCOc2ccc(C#N)cc2)ccc1[N+](=O)[O-]`: -2.44%.
The figure for `Cc1cnc(C(=O)OCc2c(C)cc(C(C)(C)C)cc2C)cn1` is 0.21%; for `Cn1c(=O)cc(OCCCC(=O)N2CCN(c3ccccn3)CC2)c2ccccc21` it is -0.05%.
The same measure for `O=C(NCCCN1CCOCC1)c1ccccc1NS(=O)(=O)c1ccc(Br)cc1`: -2.82%; for `O=c1c2ccccc2oc2nc3n(c(=O)c12)CCCS3`: 8.39% (active).
Regarding `CCn1ccnc1CNC(=O)CC1C(=O)NCCN1Cc1ccc(F)cc1Cl` (centres undefined), the inhibition was -4.36%.
For `Cc1cc(C)c2nc(-c3ccco3)cc(C(=O)O)c2c1`, the inhibition is -2.98%.
The same measure for `CN(C(=O)c1cccc([N+](=O)[O-])c1)c1ccccc1C(=O)NCc1ccccc1`: -1.36%.
The figure for `CCS(=O)(=O)N1CCC(N2CCN(c3ccccc3)CC2)CC1` is -1.31%.
The figure for `CCN(CC)CCCNC(=O)c1cc(-c2cccc(Cl)c2)on1` is -2.99%; for `Cc1cc(=O)oc2c(C)c(OCC(=O)NCCc3ccc(S(N)(=O)=O)cc3)ccc12` it is 10.4% (active).
For `Cc1cc(-c2ccc(/C=N/n3cnnc3)o2)c([N+](=O)[O-])cc1C`, the inhibition was 41.5% (active).
As for `COc1ccc(CNC(=O)c2cc(C(=O)C3CC3)c[nH]2)cc1`, the inhibition was -2.31%.
For the compound `Cc1cc(C)cc(N(CC(=O)NC2CCCC2)C(=O)CCC(=O)Nc2cc(C)on2)c1`, the inhibition is -2.81%.
Take `Cn1c(=O)c(Sc2ccc(Cl)cc2)c(O)c2ccccc21`: the inhibition was -2.02%.
The same measure for `N#Cc1c2c(c(-c3ccccc3)[nH]c1=O)CCCC2`: -0.97%.
Regarding `Cc1ccc(CN(N=Nc2nonc2N)c2nonc2N)c(C)c1`, the inhibition was -1.22%.
With `CC1CCN(CCCn2c(SCC(=O)NC3CCCC3)nc3ccccc3c2=O)CC1`, the inhibition was -1.12%.
On to `CCc1nc(Nc2ccc(NC(C)=O)cc2)c2oc3ccccc3c2n1`, for which the inhibition was 9.84% (active).
On to `CCOC(=O)C1(Cc2ccccc2C)CCCN(C(=O)CN2C(=O)CSC2=O)C1` (centres undefined), for which the inhibition was -2.37%.
The same measure for `Cc1cc(OCCCN2CCN(Cc3ccccc3)CC2)ccc1[N+](=O)[O-]`: 8.13% (active); for `COc1ccc(Nc2cc(C)nc(-n3nc(C)cc3C)n2)cc1`: 12.7% (active).
The same measure for `O=C(/C=C/c1ccc2c(c1)OCCO2)c1ccc(O)cc1`: 0.15%; for `CC(Nc1nc(N2CCCC2)nc2ccccc12)c1ccccc1` (centres undefined): 10.3% (active); for `Cc1ccc2cc(/C=N/NC(=O)[C@@H]3CCCN3)c(Cl)nc2c1`: 10.3% (active).
The same measure for `COc1ccc(CC(=O)N/N=C(\C)c2ccccn2)cc1`: -3.47%; for `Cc1cc(=O)oc(C)c1C(=O)NCCN(C)Cc1ccccc1`: -1.11%; for `CCn1c(Cc2ccc(OC)cc2)nnc1SCC(=O)Nc1ccc(N2CCOCC2)cc1`: -1.86%.
Consider `Cc1cc(NC(=O)/C=C/C(=O)N(c2ccccc2C)C(C(=O)NC2CCCC2)c2ccc(F)cc2)no1` (centres undefined), for which the inhibition was 1.56%.
The same measure for `Cc1ccc(NC(=O)C2CC2c2ccccc2)cc1` (centres undefined): -1.58%; for `NC(=O)c1ccc(NC(=O)COC(=O)c2c3c(nc4ccccc24)/C(=C\c2ccc4c(c2)OCO4)CCC3)cc1`: 20.7% (active).
Consider `Cc1cccn2c(=O)c3cc(C(=O)NC4CCCCC4)sc3nc12`, for which the inhibition is 8.99% (active).
For `COc1ccc(-c2nn3c(-c4ccccc4)nnc3s2)cc1OC`, the inhibition was 14.4% (active).
Take `COCCCNC(=S)NNC(=O)C(O)(c1ccccc1)c1ccccc1`: the inhibition was 2.9%.
Take `O=C(NC(=S)Nc1ncccn1)c1ccccc1Br`: the inhibition is -1.46%.
The same measure for `CCCC1=Nc2cc(C(=O)NCCN3CCCC3)ccc2Sc2ccccc21`: -3.66%; for `O=C(Nc1nc2ccccc2s1)c1ccc2c(c1)OCO2`: -3.05%.
The figure for `Cc1cc(Nc2ccc(N3CCOCC3)cc2)c2cccc(C)c2n1` is 2.18%; for `CCOC(=O)N1CCN(Cc2nnc(-c3ccccc3Cl)o2)CC1` it is -1.67%; for `CCN(CC)C(=O)CSC(Nc1cccc(F)c1)=C(C#N)C#N` it is -4.85%.
The same measure for `Cc1nc(N)nc(SCc2ccc([N+](=O)[O-])cc2)c1N`: -0.52%.
As for `O=C(Nc1ccc(S(=O)(=O)N2CCCCCC2)cc1)c1c(F)cccc1F`, the inhibition was -0.68%.

The values above are taken from PubChem BioAssay AID1527 (The Scripps Research Institute Molecular Screening Center, 2009).
